Screens: PubChem, National Center for Advancing Translational Sciences (NCATS)
12-LOX inh: ALOX12 (human) lipoxygenase inhibition; P18054; purified 12hLO, xylenol orange hydroperoxide absorbance; Potency, µM (highest dose often 108 µM), for the others: at the highest dose activity change, negative = inhibition, hits mostly inhibitors; 580,000 compounds, 1.1% hits; AID 1671190; further: on the % scale 0 is the no-effect control and ±100 the full control effect
Target sequence (P18054 whole entry, looked up): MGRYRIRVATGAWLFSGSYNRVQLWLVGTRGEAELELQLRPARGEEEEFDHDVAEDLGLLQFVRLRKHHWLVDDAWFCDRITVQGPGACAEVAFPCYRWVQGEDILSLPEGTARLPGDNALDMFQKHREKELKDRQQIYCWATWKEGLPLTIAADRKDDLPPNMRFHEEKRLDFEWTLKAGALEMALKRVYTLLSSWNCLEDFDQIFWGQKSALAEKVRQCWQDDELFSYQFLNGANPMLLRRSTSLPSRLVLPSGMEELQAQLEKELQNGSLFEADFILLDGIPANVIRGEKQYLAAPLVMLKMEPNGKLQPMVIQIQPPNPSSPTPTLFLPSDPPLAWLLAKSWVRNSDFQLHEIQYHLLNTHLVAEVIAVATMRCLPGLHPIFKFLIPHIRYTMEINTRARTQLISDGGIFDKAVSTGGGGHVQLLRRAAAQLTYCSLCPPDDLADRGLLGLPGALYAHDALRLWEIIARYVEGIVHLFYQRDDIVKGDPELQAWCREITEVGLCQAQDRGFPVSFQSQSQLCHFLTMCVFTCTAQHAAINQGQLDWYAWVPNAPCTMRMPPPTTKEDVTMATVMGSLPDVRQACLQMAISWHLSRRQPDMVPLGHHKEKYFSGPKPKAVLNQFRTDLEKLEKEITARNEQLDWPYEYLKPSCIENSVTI
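Purified human 12hLO (150 nM final) in 25 mM Hepes, 0.01% Triton X-100, pH 7.0 was preincubated 15 min at room temperature with compound. Then 40 uM arachidonic acid was added, 30 min. Hydroperoxide was read by Fe-XO absorbance ratio 573/405 nm.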
KB-3-1 tox: KB-3-1 parental cell cytotoxicity; KB-3-1 viability, CellTiter-Glo ATP luminescence, 72 h; Potency, µM (highest dose often 46.1 µM), hits mostly cytotoxic; 400,000 compounds, 1.4% hits; AID 1347075; further: on the % scale 0 is the no-effect control and ±100 the full control effect; nearly all actives have a fitted effect of over 60% in size
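Using CellTiter-Glo luminescence, growth of non-resistant KB-3-1 adenocarcinoma cells is assessed 72 h after pin-tool compound addition at 37 °C. Normalized responses across the concentration series yield fitted curves.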
PINK1 modulator: changes PINK1 expression | PINK1 immunofluorescence, high-content cytometry, 24 h | Potency, µM (top dose mostly 76.6 µM), inactives show at the highest dose activation (PINK1 increase), hits mostly activators | 410,000 compounds, 0.2% hits | AID 624263; active means well fitted activation curve with a large enough effect; inconclusive means small, poorly fitted or top-dose-only effect; cell line not stated here; further: % of control where 0% means no effect; nearly all actives have a fitted effect of over 65% in size
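Measures PINK1 amount and localization on or inside mitochondria by immunofluorescence. Stable cells get compounds at 5 concentrations for 24 hours before fixation and staining; CCCP controls included.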
KB-V1 MDR tox: kills drug-selected multidrug resistant KB-V1 cells; KB-V1 MDR cells viability, CellTiter-Glo, 72 h; Potency, µM (highest dose often 46.1 µM), most hits filed as cytotoxic; 400,000 compounds, 3.4% hits; further: on the % scale 0 is the no-effect control and ±100 the full control effect; nearly all actives have a fitted effect of over 60% in size
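KB-V1 cells (P-gp-expressing MDR subline of KB-3-1) in phenol-red-free DMEM with 10% FBS were exposed to library compounds over a concentration series for 72 h at 37 degrees C. Viability read by CellTiter-Glo luminescence; concentration-effect curves fitted after normalization.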
MCF10A rerep: inducers of DNA re-replication in MCF 10A breast cells. MCF 10A DNA re-replication, Hoechst nuclear intensity, 48 h. Potency, µM (series often up to 46.1 µM), without a hit: at the top dose activity, positive = re-replication, most hits filed as activators. 350,000 compounds, 2.9% hits; further: % of control where 0% means no effect; nearly all actives have a fitted effect of over 50% in size
SW480 rerep: DNA re-replication induction in SW480 cells | SW480 DNA re-replication, Hoechst DNA content imaging, 48 h | Potency, µM (doses to about 46.1 µM), for the others: top-dose re-replication activation, most hits filed as activators | 340,000 compounds, 1.8% hits; further: % of control where 0% means no effect; nearly all actives have a fitted effect of over 55% in size
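Cells (250 per well) received 23 nL compound or DMSO by pin tool and were kept 48 hr at 37 C, 5% CO2. Nuclei were then stained with Hoechst for 40 min and scanned for DNA content.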
* marks the source's active call; other numbers are inactive results; [ ] = remark or other dose. Most compounds without a hit are left out; they make up all but 5.8% or so of the library. Unless noted, the call rests on the fitted dose curve; in most records, active means well fitted curve in the direction sought with a large enough effect; inconclusive means small, poorly fitted or top-dose-only effect, or another doubt; inactive means no such curve, though single readings can be large; an effect the other way counts as inactive or inconclusive. Potency means the concentration at half of the fitted maximal effect.

`C/C=C/Cn1c(SCc2ccccc2)nc2c1c(=O)[nH]c(=O)n2C` gave 12-LOX inh 0%, KB-3-1 tox inactive, PINK1 modulator -1%, KB-V1 MDR tox 2.9µM*, MCF10A rerep 4% and SW480 rerep -2%.
Cc1c(C(C)C)c(=O)n(-c2ccc(S(=O)(=O)NCc3ccccc3)cc2)n1C was read as 12-LOX inh -17%, KB-3-1 tox inconclusive, PINK1 modulator -1%, KB-V1 MDR tox 2.6µM*, MCF10A rerep 26% and SW480 rerep -8%.
`COc1ccc2oc(C)c(C(=O)c3ccc([N+](=O)[O-])cc3)c2c1` gave 12-LOX inh -13%, KB-3-1 tox inconclusive, PINK1 modulator -3%, KB-V1 MDR tox 15µM*, MCF10A rerep inconclusive and SW480 rerep -20%.
CCOC(=O)C1=C(C)N=c2s/c(=C\c3ccc(OCC(=O)O)c(OC)c3)c(=O)n2C1c1ccc(OC)cc1 (centres undefined) was read as 12-LOX inh 0%, KB-3-1 tox inactive, PINK1 modulator -2%, KB-V1 MDR tox inactive, MCF10A rerep 23µM* and SW480 rerep -1%.
Screening O=C(O)CCN1C(=O)C2C3C=CC(C3)C2C1=O (centres undefined) returned 12-LOX inh -3%, KB-3-1 tox inactive, PINK1 modulator -1%, KB-V1 MDR tox inactive, MCF10A rerep inconclusive and SW480 rerep 0%.
For O=C(c1ccc(F)cc1)N1CCN(c2cc(N3CCCCC3)c(F)cc2[N+](=O)[O-])CC1 the results were 12-LOX inh 4%, KB-3-1 tox inactive, PINK1 modulator -4%[38.3 µM], KB-V1 MDR tox 9.2µM*, MCF10A rerep 30% and SW480 rerep 13%.
For CCc1cccc(CC)c1NC(=O)CSc1nc(CN(C)C)nc2ccccc12 the results were 12-LOX inh 1%.
For COc1ccccc1NC(=O)C(=O)NCC(c1ccco1)N1CCc2ccccc21 (centres undefined) the results were 12-LOX inh inconclusive, KB-3-1 tox inactive, PINK1 modulator 1%, KB-V1 MDR tox inactive, MCF10A rerep 14% and SW480 rerep inconclusive.
CCOC(=O)NC(C(=O)NCCc1ccccc1)C(C)C (centres undefined) was read as 12-LOX inh -39%.
For COc1ccccc1Nc1ncnc2c1cnn2-c1cccc(Cl)c1 the results were 12-LOX inh 3%.
COc1ccc(CN(C)Cc2c(O)ccc3ccccc23)cc1 was read as 12-LOX inh 10µM*, KB-3-1 tox inactive, PINK1 modulator 3%, KB-V1 MDR tox inconclusive, MCF10A rerep 0% and SW480 rerep -2%.
COc1ccc(COc2cccnc2N)cc1 was read as 12-LOX inh 93%, KB-3-1 tox inactive, PINK1 modulator -1%, KB-V1 MDR tox inactive, MCF10A rerep 3% and SW480 rerep -9%.
CC(C)CC(=O)Nc1ccc2oc(-c3ccc(F)cc3)nc2c1 was read as 12-LOX inh 2%.
Screening COC(=O)CNC(c1ccccc1)c1cc(Br)ccc1NC(=O)CNC(=O)OCc1ccccc1 (centres undefined) returned KB-3-1 tox inactive, PINK1 modulator -1%, KB-V1 MDR tox inconclusive, MCF10A rerep inconclusive and SW480 rerep 11%.
For O=c1[nH]nc(SCc2ncc(-c3ccccc3)o2)n1C1CC1 the results were 12-LOX inh -25%.
COc1ccc(S(=O)(=O)Nc2ccc3oc4c(c3c2)C(=O)CC(C)(C)C4)cc1 was read as 12-LOX inh -9%, KB-3-1 tox inconclusive, PINK1 modulator 8% and KB-V1 MDR tox 18µM*.
For CSc1ccc(-c2nc3cnccn3c2Nc2ccc3c(c2)OCO3)cc1 the results were KB-3-1 tox inconclusive, PINK1 modulator -1%, KB-V1 MDR tox 23µM*, MCF10A rerep 5.8µM* and SW480 rerep 7%.
`CCN(C(=O)COC(=O)CNC(=O)c1ccc2ccccc2c1)C1CCS(=O)(=O)C1` (centres undefined) gave 12-LOX inh -16%, KB-3-1 tox inactive, PINK1 modulator 2%, KB-V1 MDR tox inactive, MCF10A rerep 5.8µM* and SW480 rerep -35%.
Screening CC(NC(=O)C1CCCCC1)c1ccccc1 (centres undefined) returned 12-LOX inh 5%.
`Cc1c(NC(=O)/C(C#N)=C/c2ccc(-c3ccc(Cl)c(Cl)c3)o2)c(=O)n(-c2ccccc2)n1C` gave 12-LOX inh -7%, KB-3-1 tox inactive, PINK1 modulator -2%, KB-V1 MDR tox inactive, MCF10A rerep 5% and SW480 rerep 7%.
For COc1cc(Cl)ccc1OCc1cc(C(=O)N2C[C@H]3CC[C@H]2C3)no1 the results were 12-LOX inh 8%, KB-3-1 tox inactive, PINK1 modulator -2%, KB-V1 MDR tox inactive, MCF10A rerep 1% and SW480 rerep -4%.
`CC(C)CNC(=O)C(C)(C)Oc1nn(CC2CC2)c2ccc(CN3CCCC3)cc12` gave 12-LOX inh 11%[176 µM].
For Cc1cc(C)nc(NC(N)=NCc2cccnc2)n1 the results were 12-LOX inh 3%.
`Cc1ccc(S(C)(=O)=O)cc1NC(=O)CCNC(=O)Cc1ccccc1` gave 12-LOX inh -25%.
For COc1ccc(NC(=O)c2cc[n+]([O-])cc2)cc1 the results were 12-LOX inh 33%.
`CCOC(=O)c1c(C)[nH]c(C(=O)Cn2cnc3ccccc3c2=O)c1C` gave 12-LOX inh -17%.
Screening CC1CN(Cc2c(O)ccc3c2oc(=O)c2ccccc23)CC(C)O1 (centres undefined) returned 12-LOX inh 5.6µM*, KB-3-1 tox inactive, PINK1 modulator 1%, KB-V1 MDR tox inconclusive, MCF10A rerep 4% and SW480 rerep -7%.
For Cc1ccc(C(=O)NC(=S)NNC(=O)c2ccccc2O)cc1 the results were 12-LOX inh -16%, KB-3-1 tox inactive, PINK1 modulator -3%, KB-V1 MDR tox inactive, MCF10A rerep inconclusive and SW480 rerep -2%.
